Several values for one entry are separate records, joined by “and”; a condition that tells them apart may be missing. Equal entries are not always repeated. Inconclusive results are not listed. Activity calls are given as the source filed them. Unless noted, the call rests on the fitted dose curve; in most records, active means well fitted curve in the direction sought with a large enough effect in the repeat runs; inconclusive means weak or mixed curves; inactive means no such curve, though single readings can be large; an effect the other way counts as inactive or inconclusive.
Tests used:
[1] = target: Progesterone receptor (Homo sapiens) (UniProt P06401); experiment: qHTS assay to identify small molecule agonists of the progesterone receptor (PR) signaling pathway (AID 1346784; calls by dose curve; further: nearly all actives have a fitted effect of over 30% in size; further: potency means the concentration at half of the fitted maximal effect)
Outline: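 Fluorescence from LiveBLAzer B/G FRET substrate cleavage (2 hr, RT) reported PR activation in PR-UAS-bla HEK 293T cells treated 16 hr at 37C/5% CO2 with compounds; medium contained 2% charcoal-stripped FBS.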

[2] = target: Progesterone receptor (Homo sapiens) (UniProt P06401); experiment: qHTS assay to identify small molecule antagonists of the progesterone receptor (PR) signaling pathway (AID 1346795; active means well fitted inhibition curve with a large enough effect in the signal ratio in the repeat runs, not every such curve was filed as active; the % refers to the signal ratio)
Outline: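 Fluorescence intensity measured 2 hr after adding beta-lactamase FRET substrate to PR-UAS-bla HEK293T cells that had been co-treated 16 hr with compound and 1 nM R5020 (final concentration) in 2% charcoal-stripped FBS.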

[3] = qHTS assay to identify small molecule antagonists of the progesterone receptor (PR) signaling pathway - cell viability counter screen (AID 1346798); further: nearly all actives have a fitted effect of over 50% in size; further: potency means the concentration at half of the fitted maximal effect; on activity change, negative = cytotoxicity: series mostly up to about 92 µM
Outline: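 CellTiter-Glo luminescence; PR-UAS-bla HEK293T, 3,000 cells/well; compound + R5020, 16 hr, 37C/5% CO2; 30 min RT before read.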

[4] = qHTS assay to identify small molecule antagonists of the TGF-beta/Smad signaling pathway - cell viability counter screen (AID 1346824); further: nearly all actives have a fitted effect of over 50% in size; further: potency means the concentration at half of the fitted maximal effect
Outline: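 Cytotoxicity counter-screen run in the same wells as the beta-lactamase Smad reporter read: CellTiter-Glo luminescence after 30 min at room temperature. HEK 293T SBE-bla cells had 5 hr compound exposure at 37 C with TGF-beta1 (0.25 ng/mL stock).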

[5] = qHTS assay to identify small molecule agonists of the TGF-beta/Smad signaling pathway (AID 1346859; active means well fitted activation curve with a large enough effect in the signal ratio in the repeat runs, not every such curve was filed as active; the % refers to the signal ratio; further: series mostly up to about 77 µM)
Outline: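 After overnight seeding, SBE-bla HEK 293T cells are dosed with compounds in DMSO and kept 5 hr at 37 C, 5% CO2. LiveBLAzer-type FRET substrate is then applied for 2 hr at room temperature.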

[6] = target: Thyrotropin-releasing hormone receptor (Homo sapiens) (UniProt P34981); experiment: qHTS assay to identify small molecule antagonists of the thyrotropin-releasing hormone receptor (TRHR) signaling pathway (AID 1346877; active means well fitted inhibition curve with a large enough effect in the repeat runs, not every such curve was filed as active; further: series mostly up to about 51 µM)
Outline: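 Intracellular calcium fluorescence, read kinetically every second over 3 min, reports TRH-evoked signalling in HEK293 cells carrying TRHR. Test compounds were added 5 min ahead of a 1 nM TRH challenge.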

[7] = target: Thyrotropin-releasing hormone receptor (Homo sapiens) (UniProt P34981); experiment: qHTS assay to identify small molecule agonists of the thyrotropin-releasing hormone receptor (TRHR) signaling pathway (AID 1346891; calls by dose curve;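 further: HEK293 cells expressing TRHR with calcium dye readout; series mostly up to about 58 µM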)
Outline: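 Compounds were tested as agonists at 15 concentrations, in triplicate, on TRHR-Hek293 cells; calcium-sensitive dye fluorescence was recorded for 3 min following addition.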

[8] = Caspase-3/7 induction in HepG2 cells by small molecules, qHTS assay (AID 1346978); further: nearly all actives have a fitted effect of over 15% in size; further: potency means the concentration at half of the fitted maximal effect
Outline: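 Caspase-3/7 induction was measured by Caspase-Glo 3/7 luminescence (30 min, room temperature) after a 17 hr compound exposure of wild-type HepG2 cells seeded at 2,000 per well and pre-incubated 5 hr.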

[9] = Caspase-3/7 induction in CHO-K1 cells by small molecules, qHTS cell viability counter screen (AID 1346979); further: nearly all actives have a fitted effect of over 35% in size; further: potency means the concentration at half of the fitted maximal effect
Outline: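 Viability readout by fluorescence (CellTiter-Fluor) on wild-type CHO-K1 cells exposed for 16hr at 37C and 5% CO2 to compounds delivered in DMSO; reagent incubated 1hr before reading.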

[10] = Caspase-3/7 induction in CHO-K1 cells by small molecules, qHTS assay (AID 1346980); further: nearly all actives have a fitted effect of over 15% in size; further: potency means the concentration at half of the fitted maximal effect
Outline: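 Luminescent Caspase-Glo 3/7 read (30min, room temperature) quantified apoptosis induction. Cells were wild-type CHO-K1, treated with compound for 17hr at 37 C and 5% CO2.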

[11] = target: Nuclear receptor subfamily 1 group I member 2 (Homo sapiens) (UniProt O75469); experiment: Human pregnane X receptor (PXR) small molecule agonists, qHTS assay (AID 1346982); further: nearly all actives have a fitted effect of over 35% in size; further: potency means the concentration at half of the fitted maximal effect
Outline: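 Luciferase signal from ONE-Glo (30 min, room temperature) measured activation of hPXR-driven CYP3A4 reporter expression in PXR-Luc HepG2 cells treated with compounds for 24 hr at 37 C.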

[12] = target: Nuclear receptor subfamily 1 group I member 2 (Homo sapiens) (UniProt O75469); experiment: CYP3A4 induction through human pregnane X receptor (PXR) by small molecules, qHTS assay (AID 1346984); further: nearly all actives have a fitted effect of over 40% in size
Outline: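 Luminescence readout: luciferase signal after One-Glo (30 min, room temperature), following 3 h at 37C with 3uM final Luciferin-IPA P450 substrate. Cells were DPX-2 (HepG2, PXR/CYP3A4-luc co-transfected) dosed for 24 h.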

[13] = target: Nuclear receptor subfamily 1 group I member 2 (Homo sapiens) (UniProt O75469); experiment: Human pregnane X receptor (PXR) activation by small molecules, qHTS assay (AID 1346985); further: nearly all actives have a fitted effect of over 40% in size
Outline: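 DPX-2 cells (HepG2 co-transfected with a PXR response element and a CYP3A4-promoter luciferase construct) were seeded at 2,000 per well, rested 5 hr at 37C, then exposed to DMSO-dissolved compounds for 24 hr. Activation was read as luciferase luminescence.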

[14] = target: Cytochrome P450 2D6 (Homo sapiens) (UniProt P10635); experiment: Cytochrome P450 Family 2 Subfamily D Member 6 (CYP2D6) small molecule antagonists: luciferase reporter qHTS assay (AID 1671196); further: nearly all actives have a fitted effect of over 50% in size; further: potency means the concentration at half of the fitted maximal effect; on activity change, negative = inhibition: series mostly up to about 120 µM
Outline: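 Read-out is luminescence from luciferin formed by CYP2D6 turnover of a proluciferin substrate, recorded as relative luminescence units. Reactions ran 1 h at room temperature after NADPH regeneration solution was added.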

[15] = target: Cytochrome P450 2C19 (Homo sapiens) (UniProt P33261); experiment: Cytochrome P450 Family 2 Subfamily C Member 19 (CYP2C19) small molecule antagonists: luciferase reporter qHTS assay (AID 1671197); further: nearly all actives have a fitted effect of over 65% in size; further: potency means the concentration at half of the fitted maximal effect; on activity change, negative = inhibition: series mostly up to about 120 µM
Outline: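 Compounds were tested on CYP2C19 activity via proluciferin conversion to luciferin. The 37C, 1 h reaction followed NADPH addition; detection reagent stopped it.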

[16] = qHTS assay to identify small molecule agonists of the progesterone receptor (PR) signaling pathway - cell viability counter screen (AID 1346799; calls by dose curve; further: nearly all actives have a fitted effect of over 45% in size; further: potency means the concentration at half of the fitted maximal effect)
Outline: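 In parallel with the beta-lactamase readout, cytotoxicity toward PR-UAS-bla HEK293T cells was measured by CellTiter-Glo luminescence following 16 hr compound incubation in 2% charcoal-stripped FBS medium.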

[17] = qHTS assay to identify small molecule agonists of the TGF-beta/Smad signaling pathway - cell viability counter screen (AID 1346829); further: nearly all actives have a fitted effect of over 45% in size; further: potency means the concentration at half of the fitted maximal effect; on activity change, negative = cytotoxicity: top concentration of the series differs between compounds
Outline: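 In parallel with the Smad reporter read, viability of HEK 293T cells stably carrying SBE-bla is quantified by ATP luminescence following 5 hr compound treatment.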

[18] = Human pregnane X receptor (PXR) small molecule agonists, qHTS cell viability counter screen (AID 1346977); further: nearly all actives have a fitted effect of over 50% in size; further: potency means the concentration at half of the fitted maximal effect
Outline: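 Viability counter screen: CellTiter-Fluor signal in PXR-Luc HepG2 cells, 24hr compound exposure, 37C, 5% CO2.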

[19] = Caspase-3/7 induction in HepG2 cells by small molecules, qHTS cell viability counter screen (AID 1346981); further: nearly all actives have a fitted effect of over 30% in size; further: potency means the concentration at half of the fitted maximal effect; on activity change, negative = cytotoxicity: series mostly up to about 92 µM
Outline: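 HepG2, WT, 2,000 cells/well; 5 hr pre-incubation 37 C/5% CO2; compound pin-transferred from DMSO; 16 hr exposure; CellTiter-Fluor, 1 hr; fluorescence read.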
On the % scale 0 is the no-effect control and ±100 the full control effect.

Sequence of Cytochrome P450 2C19 (Homo sapiens) (P33261 whole entry, looked up): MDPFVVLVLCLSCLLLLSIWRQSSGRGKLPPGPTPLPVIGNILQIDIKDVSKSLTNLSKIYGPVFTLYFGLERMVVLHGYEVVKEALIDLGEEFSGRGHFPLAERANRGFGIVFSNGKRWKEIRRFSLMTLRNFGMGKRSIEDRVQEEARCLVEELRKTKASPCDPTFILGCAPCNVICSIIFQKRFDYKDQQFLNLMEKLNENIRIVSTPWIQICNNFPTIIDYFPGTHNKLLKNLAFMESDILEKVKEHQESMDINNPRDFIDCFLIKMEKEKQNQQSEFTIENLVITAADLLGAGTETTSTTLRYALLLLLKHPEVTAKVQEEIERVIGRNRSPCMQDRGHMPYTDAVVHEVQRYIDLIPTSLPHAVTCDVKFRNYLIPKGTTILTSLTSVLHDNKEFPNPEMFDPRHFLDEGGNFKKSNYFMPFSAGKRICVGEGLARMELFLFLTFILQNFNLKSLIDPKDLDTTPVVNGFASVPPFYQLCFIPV
Sequence of Progesterone receptor (Homo sapiens) (P06401 whole entry, looked up): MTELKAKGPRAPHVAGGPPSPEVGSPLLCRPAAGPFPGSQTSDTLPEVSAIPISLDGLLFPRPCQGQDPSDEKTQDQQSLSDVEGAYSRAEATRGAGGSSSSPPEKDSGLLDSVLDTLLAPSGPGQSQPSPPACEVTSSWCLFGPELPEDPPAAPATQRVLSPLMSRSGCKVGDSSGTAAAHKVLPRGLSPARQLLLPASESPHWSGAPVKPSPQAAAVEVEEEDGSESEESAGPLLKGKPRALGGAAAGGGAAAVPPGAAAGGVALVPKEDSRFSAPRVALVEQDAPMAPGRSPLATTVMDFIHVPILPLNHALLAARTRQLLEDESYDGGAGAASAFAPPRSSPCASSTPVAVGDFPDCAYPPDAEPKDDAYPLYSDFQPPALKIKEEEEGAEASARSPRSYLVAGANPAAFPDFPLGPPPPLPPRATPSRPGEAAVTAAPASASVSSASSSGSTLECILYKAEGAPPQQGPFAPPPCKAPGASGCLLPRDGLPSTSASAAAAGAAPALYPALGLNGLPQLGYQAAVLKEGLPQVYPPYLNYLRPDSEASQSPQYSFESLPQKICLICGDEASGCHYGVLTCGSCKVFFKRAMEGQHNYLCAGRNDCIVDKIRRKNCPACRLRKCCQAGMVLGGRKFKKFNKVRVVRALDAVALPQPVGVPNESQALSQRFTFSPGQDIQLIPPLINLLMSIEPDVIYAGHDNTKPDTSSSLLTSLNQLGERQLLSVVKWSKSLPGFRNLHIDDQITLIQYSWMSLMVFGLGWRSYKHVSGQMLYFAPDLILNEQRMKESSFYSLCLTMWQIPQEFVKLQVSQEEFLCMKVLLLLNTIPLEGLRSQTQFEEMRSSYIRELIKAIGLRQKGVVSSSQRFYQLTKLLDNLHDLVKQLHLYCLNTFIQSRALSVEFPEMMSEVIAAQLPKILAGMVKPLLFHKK
Sequence of Thyrotropin-releasing hormone receptor (Homo sapiens) (P34981 whole entry, looked up): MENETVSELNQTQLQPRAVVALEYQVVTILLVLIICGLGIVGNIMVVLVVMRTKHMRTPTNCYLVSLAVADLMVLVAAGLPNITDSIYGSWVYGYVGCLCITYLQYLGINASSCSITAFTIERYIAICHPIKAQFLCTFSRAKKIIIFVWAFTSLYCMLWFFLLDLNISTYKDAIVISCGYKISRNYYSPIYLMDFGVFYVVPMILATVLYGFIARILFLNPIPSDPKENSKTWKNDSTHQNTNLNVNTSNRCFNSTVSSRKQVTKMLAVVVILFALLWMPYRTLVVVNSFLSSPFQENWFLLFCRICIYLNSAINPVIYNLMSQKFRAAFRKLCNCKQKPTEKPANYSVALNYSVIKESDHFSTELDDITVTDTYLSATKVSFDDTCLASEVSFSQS
Sequence of Nuclear receptor subfamily 1 group I member 2 (Homo sapiens) (O75469 whole entry, looked up): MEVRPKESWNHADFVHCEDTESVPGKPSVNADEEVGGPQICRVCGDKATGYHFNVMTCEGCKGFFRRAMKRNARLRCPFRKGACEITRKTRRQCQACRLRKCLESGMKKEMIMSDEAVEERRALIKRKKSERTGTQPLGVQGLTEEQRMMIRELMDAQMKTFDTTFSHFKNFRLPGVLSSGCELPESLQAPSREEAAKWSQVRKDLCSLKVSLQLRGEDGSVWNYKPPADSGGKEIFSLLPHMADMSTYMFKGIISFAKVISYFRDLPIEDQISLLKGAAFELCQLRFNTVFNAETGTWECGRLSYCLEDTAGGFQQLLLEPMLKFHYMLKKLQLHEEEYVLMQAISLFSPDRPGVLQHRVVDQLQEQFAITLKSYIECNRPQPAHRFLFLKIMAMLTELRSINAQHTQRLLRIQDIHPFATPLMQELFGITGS
Sequence of Cytochrome P450 2D6 (Homo sapiens) (P10635 whole entry, looked up): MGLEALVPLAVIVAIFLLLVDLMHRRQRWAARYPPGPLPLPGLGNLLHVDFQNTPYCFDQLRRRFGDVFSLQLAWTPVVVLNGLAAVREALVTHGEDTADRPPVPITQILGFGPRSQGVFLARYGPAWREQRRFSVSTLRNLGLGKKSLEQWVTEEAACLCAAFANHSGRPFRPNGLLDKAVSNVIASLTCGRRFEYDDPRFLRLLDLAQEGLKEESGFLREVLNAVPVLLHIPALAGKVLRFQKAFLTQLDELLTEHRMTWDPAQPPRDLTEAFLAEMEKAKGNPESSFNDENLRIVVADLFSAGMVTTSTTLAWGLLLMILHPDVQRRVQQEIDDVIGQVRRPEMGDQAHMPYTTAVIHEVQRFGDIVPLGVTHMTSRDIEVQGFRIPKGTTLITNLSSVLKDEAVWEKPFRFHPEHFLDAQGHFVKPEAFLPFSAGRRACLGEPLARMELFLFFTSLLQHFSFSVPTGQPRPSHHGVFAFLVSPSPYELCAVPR

COC(=O)C1=C(C)NC(C)=C(C(=O)OCCN2CCN(C(c3ccccc3)c3ccccc3)CC2)C1c1cccc([N+](=O)[O-])c1 (stereo unspecified)
active: Potency [9] 21.1 µM | Potency [14] 2.75 µM | Potency [15] 2.45 µM
inactive: Potency [1] | Potency [2] | Potency [3] | Potency [4] | Potency [5] | Potency [6] | outcome [7] | Potency [8] | Potency [10] | Potency [11] | Potency [12] | Potency [13]

Nc1ccc(C(=O)O)c(O)c1
inactive: Potency [1] | Potency [2] | Potency [16] | Potency [17] | Potency [5] | Potency [6] | outcome [7] | Potency [18] | Potency [8] | Potency [9] | Potency [10] | Potency [19] | Potency [11] | Potency [12] | Potency [13] | Potency [14] | Potency [15]

CCCCCCOC(=O)C(C)CC (stereo unspecified)
inactive: Potency [1] | Potency [2] | Potency [16] | Potency [4] | Potency [17] | Potency [5] | Potency [6] | outcome [7] | Potency [18] | Potency [8] | Potency [9] | Potency [10] | Potency [19] | Potency [11] | Potency [14] | Potency [15]

O=C1NC(=O)[C@@H]2CC=CC[C@H]12
inactive: Potency [1] | Potency [4] | Potency [17] | Potency [5] | Potency [6] | outcome [7] | Potency [18] | Potency [8] | Potency [9] | Potency [10] | Potency [19]
active: Potency [3] 15.4 µM | Potency [16] 8.63 µM

Fc1ccc(C(c2ccc(F)cc2)N2CCNCC2)cc1
active: Potency [14] 2.19 µM
inactive: Potency [1] | Potency [2] | Potency [4] | Potency [17] | Potency [5] | Potency [6] | outcome [7] | Potency [18] | Potency [8] | Potency [9] | Potency [10] | Potency [19] | Potency [11] | Potency [15]

CC(=O)c1ccc(C(C)=O)cc1
active: Potency [15] 64.8 µM
inactive: Potency [1] | Potency [2] | Potency [16] | Potency [4] | Potency [17] | Potency [5] | Potency [6] | outcome [7] | Potency [18] | Potency [8] | Potency [9] | Potency [10] | Potency [19] | Potency [11] | Potency [14]

CCCCNS(=O)(=O)c1ccc(C)cc1
inactive: Potency [1] | Potency [3] | Potency [16] | Potency [4] | Potency [17] | Potency [5] | Potency [6] | outcome [7] | Potency [18] | Potency [8] | Potency [9] | Potency [10] | Potency [19]
active: Potency [15] 5.64 µM

CC(N=C(NC#N)Nc1ccncc1)C(C)(C)C (stereo unspecified)
inactive: Potency [1] | Potency [2] | Potency [16] | Potency [4] | Potency [17] | Potency [5] | Potency [6] | outcome [7] | Potency [18] | Potency [8] | Potency [9] | Potency [10] | Potency [19]
active: Potency [15] 1.55 µM

C=CC(=O)Nc1cc2c(Nc3ccc(F)c(Cl)c3)ncnc2cc1OCCCN1CCOCC1
inactive: Potency [1] | Potency [3] | Potency [4] | Potency [17] | Potency [6] | outcome [7] | Potency [10] | Potency [15]
active: Potency [9] 5.96 µM | Potency [19] 5.96 µM | Potency [11] 10.6 µM

O=C(O)O
active: Potency [1] 0.373 µM | Potency [15] 3.86 µM
inactive: viability change, negative = cytotoxic [4] 7.39% [at 6.97 µM] | activation [5] 4.78% [at 6.97 µM] | activity, negative = inhibition [6] 1.6% [at 4.65 µM] | activation [7] -0.122% [at 5.23 µM] | activity change, negative = cytotoxicity [18] 1.04% [at 8.39 µM] | activity change, negative = cytotoxicity [9] 0.8% [at 8.39 µM] | caspase-3/7 activation [10] 0.298% [at 8.39 µM] | activity change, negative = cytotoxicity [19] -0.291% [at 8.39 µM] | activation [11] 4.39% [at 8.39 µM] | activity change, negative = inhibition [14] -1.63% [at 10.5 µM]

CCCCCCCCCCCCCC[N+](C)(C)Cc1ccccc1
inactive: Potency [1] | Potency [5] | Potency [10] | Potency [11] | Potency [12] | Potency [13]
active: Potency [3] 55.3 µM and 5.96 µM | Potency [16] 27.7 µM and 6.68 µM and 12.6 mM | Potency [4] 49.7 µM | Potency [17] 49.7 µM and 19 µM | Potency [18] 55.3 µM | Potency [8] 62.1 µM | Potency [9] 43.9 µM and 33.5 µM and 17.8 mM | Potency [14] 908 nM and 1.1 µM | Potency [15] 64.3 µM and 20 mM

CCCCCCCCCCCCOC(=O)c1ccc(O)cc1
active: Potency [8] 54.9 µM | Potency [10] 61.6 µM | Potency [11] 27.5 µM | Potency [14] 11.3 µM | Potency [15] 4.02 µM
inactive: Potency [1] | Potency [3] | Potency [4] | Potency [17] | Potency [5] | Potency [6] | outcome [7] | Potency [18]

From PubChem BioAssay (Tox21)
